Vaccinia Venus: inhibitors of vaccinia virus (Venus reporter). Potency, µM (top dose mostly 36.5 µM), inactives show top-dose activity change, negative = inhibition, most hits filed as inhibitors. AID 720580. Vaccinia virus Venus reporter expression, fluorescence. 0.46% of 330,000 active; calls by dose curve; tested in A549 cells; note: nearly all actives have a fitted effect of over 30% in size
Pf growth 48h: P. falciparum growth inhibition at 48 hours (one generation); 5.9% of 310,000 active; Potency, µM (top dose mostly 28.7 µM), for inactives: top-dose activity change, negative = inhibition, actives largely listed as inhibitors; P. falciparum luciferase growth in erythrocytes, 48 h
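Luminescence readout; reporter = integrated firefly luciferase in P. falciparum. RBC culture at 2% hematocrit, 0.1% parasitemia final, 37 C/5% CO2; decreased signal taken as growth inhibition.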
AMA1 RON2 block: disrupts binding of P. falciparum AMA1 to RON2; Potency, µM (doses to about 58.2 µM), for the others: top-dose activity change, negative = inhibition, actives largely listed as inhibitors; AlphaScreen AMA1-biotinylated RON2 peptide binding; 0.2% of 360,000 active;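 note: 0% = vehicle wells and -100% = peptide control; nearly all actives have a fitted effect of over 45% in size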
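AMA1 (3D7) with his tag at 25 nM final met compounds first, then biotinylated RON2 peptide at 25 nM; detection used donor plus acceptor beads, 10 µg/mL apiece, read by AlphaScreen after 30 min at room temperature.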
Vaccinia mCherry: vaccinia inhibition (mCherry reporter) | Vaccinia virus mCherry reporter infection, fluorescence | Potency, µM (series often up to 36.5 µM), for the others: top-dose activity change, negative = inhibition, usual class: inhibitors | 0.63% of 310,000 active; calls by dose curve; tested in A549 cells; note: nearly all actives have a fitted effect of over 35% in size
Pf growth 96h: P. falciparum growth inhibition at 96 hour, primary screen for plastid delayed-death inhibitors; P. falciparum luciferase reporter growth, 96 h; Potency, µM (top dose mostly 28.7 µM), inactives show top-dose activity change, negative = inhibition, usual class: inhibitors; 6.9% of 320,000 active; AID 504834
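Cell-based qHTS: luciferase-tagged P. falciparum in erythrocytes (2% hematocrit, 0.05% parasitemia final) incubated with compounds for 96 hours, 37 C, 5% CO2; luciferase detection reagent then added and luminescence measured.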
Active calls of the source: *; i = inactive; ? = inconclusive; nt = not tested or not shown; [ ] = dose if it differs, or a comment. An excerpt weighted towards active compounds, which were near 8.7% of everything screened. Unless noted, calls come from the whole dose curve; as a rule, active = well fitted curve in the direction sought with a large enough effect; inconclusive = small, poorly fitted or top-dose-only effect, or another doubt; inactive = no such curve, though single readings can be large; an effect the other way counts as inactive or inconclusive. Unless noted, % is set by controls: 0 for no effect and ±100 for the full control effect; potency is the fitted concentration of half-maximal effect.

SMILES	Vaccinia Venus	Pf growth 48h	AMA1 RON2 block	Vaccinia mCherry	Pf growth 96h
Cc1ccc(-n2c(O)cnc2Nc2nc(C)cc(C)n2)cc1	-0.2%	13.4%	-16.0%	-8.9%	0.294µM*
S=C(c1cn(CCOc2cccc3ccccc23)c2ccccc12)N1CCCC1	-14.9%	13.1µM*	3.6%	i	?
NC(N)=NCCCC(NC(=O)c1ccccc1)C(=O)Nc1ccc2ccccc2c1 (stereo not given)	-21.1%	?	-3.8%	i	10.4µM*
Nc1nc(=S)c2ncn([C@@H]3O[C@H](CO)[C@@H](O)[C@H]3O)c2[nH]1	?	10.4µM*	-16.7%	?	?
COC(=O)c1ccc(Cl)c(NC(=O)C2CCN(S(=O)(=O)Cc3ccccc3)CC2)c1	-4.8%	nt	nt	-0.6%	nt
O=C(Cc1ccc(S(=O)(=O)N2CCOCC2)s1)N1CCN(S(=O)(=O)c2cccc(F)c2)CC1	nt	nt	-4.5%	nt	nt
O=C(NCC1Cc2cccc(-c3ncccn3)c2O1)c1cccc(-c2ccccc2F)c1 (stereo not given)	32.7%	nt	nt	25.0%	nt
CC(=O)Nc1ccc(NC(=O)C(C)OC(=O)/C=C/c2cn(-c3ccccc3)nc2-c2cccnc2)cc1 (stereo not given)	?	-22.9%	2.7%	12.6µM*	-22.9%
COc1ccc(Cl)cc1C(=O)Nc1ccc(NC(=O)c2ccco2)cc1	-28.4%	?	6.3%	nt	2.08µM*
O=C(Nc1ccc2c(c1)OCCO2)c1cccs1	nt	97.5%	12.0%	nt	2.62µM*
CCOC(=O)c1cc(-c2ccccc2)nn1Cc1ccccc1	4.1%	nt	nt	-0.5%	nt
COc1cc(NC(=O)c2cc(Cl)ccc2Cl)ccc1NC(=O)c1cc2ccccc2o1	-6.1%	nt	nt	-18.2%	nt
COc1cccc(C(=O)NC2CCNCC2)c1	nt	-11.4%	14.5%	nt	?
CCc1ccc2oc(C(=O)Nc3cc(C)ccc3C)cc(=O)c2c1	-0.6%	nt	nt	-10.1%	nt
C=CC[C@H](CC(=O)N(CCO)Cc1ccccc1)C(=O)N[C@@H](COC(=O)[C@@H](CC=C)Cc1ccc(F)cc1)Cc1c[nH]c2ccccc12	10µM*	nt	?	11.2µM*	nt
Cc1ccc(F)c([C@H]2C3C=CCC(c4ccccc4)C3C(=O)N2Cc2ccccc2)c1 (stereo not given in full)	?	11.7µM*	-6.5%	i	?
COc1cc(OC)cc(C(=O)NCC2Cc3cccc(-c4nc(C)cnc4C)c3O2)c1 (stereo not given)	8.4%	nt	nt	-11.6%	nt
COc1cccc(-c2nn(C)c3sc(C(=O)N4CCN(c5cccc(C)c5)C(C)C4)cc23)c1 (stereo not given)	1.1%	nt	nt	-6.3%	nt
CN(C)c1cccc(NC2=CC(=[N+]3CCOCC3)CC(C)(C)C2)c1	-8.8%	nt	-15.3%	i	?
CCOC(=O)c1c(C)[nH]c(C=Nc2ccc(OC)cc2)c1O	-10.1%	-21.0%	-3.7%	nt	14.7µM*
CCOC(=O)Nc1ccc2c(c1)C(=NNC(N)=S)c1ccccc1-2	15.8µM*	nt	44.3%	11.2µM*	nt
CCc1cccc(C)c1NC(=O)Cn1cc2c(n1)CCCC2	-12.9%	nt	nt	-7.7%	nt
COc1cc(NC(C)C(=O)N2CC(C)OC(C)C2)cc(OC)c1 (stereo not given)	4.9%	4.65µM*	-14.4%	nt	nt
CCOC(=O)CSc1nc2sc3c(c2c(=O)n1-c1ccccc1)CCN(C)C3	nt	4.65µM*	-13.9%	nt	-26.3%
CC(C)c1ccc2c(c1)CC[C@H]1[C@](C)(CN)CCC[C@]21C	-29.7%	nt	2.2%	?	nt
SMILES	Vaccinia Venus	Pf growth 48h	AMA1 RON2 block	Vaccinia mCherry	Pf growth 96h
CCOC(=O)N1CCN(Cc2ccc3c(c2)CN(C(=O)c2ccc(C#CC(C)(C)O)o2)CCO3)CC1	-19.1%	nt	nt	-27.4%	nt
O=C(c1cc2nc(-c3ccc(Cl)cc3)cc(C(F)(F)F)n2n1)N1CCOCC1	nt	4.1%	3.3%	nt	10.4µM*
CC(=O)c1cccc(Nc2ncnc3ccc(Br)cc23)c1	-12.4%	5.86µM*	36.3%	-0.3%	-11.5%
O=C(CN1CCN(c2ccccc2O)CC1)Nc1cc(S(=O)(=O)N2CCCC2)ccc1Cl	nt	4.15µM*	15.4%	nt	3.29µM*
COc1ccc(-c2cnc(C(O)c3ccc(-c4ccccc4)cc3)[nH]2)cc1 (stereo not given)	-9.9%	nt	22.6%	-0.3%	nt
CC1=NCCN1CCNC(=O)Nc1ccc(F)cc1	0.1%	5.7%	-0.3%	-1.5%	0.415µM*
Cc1ccc(NC(=O)Cn2c(=O)n(-c3ccccc3)c(=O)c3ccc(C(=O)NCc4ccc5c(c4)OCO5)cc32)c(C)c1	-0.2%	nt	nt	-1.2%	nt
CC(C)(C)OC(=O)N1CCC(CC2CC(c3ccc(Cl)cc3)=NO2)(C(=O)NCC2CCCCC2)CC1 (stereo not given)	?	-69.1%	12.8%	-26.0%	?
COc1ccc(-n2c(/C=C/c3c(C)[nH]c4ccccc34)nc3ccccc3c2=O)cc1	-24.8%	nt	nt	-21.7%	nt
Fc1ccc(NC(=S)NC2CCN(Cc3ccccc3)CC2)cc1	-19.3%	-9.2%	-5.2%	-10.2%	0.0%
Cc1nc2cc(N3CCCCC3)c(NC(=O)c3cccnc3)cc2c(=O)n1Cc1ccccc1	-10.1%	2.94µM*	-10.0%	-3.4%	nt
O=C(c1cn(C2CCCN(Cc3cccc(Oc4ccccc4)c3)C2)nn1)N1CCCC1 (stereo not given)	-17.0%	nt	nt	-4.5%	nt
CCOC(=O)c1ccc(NC(=O)c2cccc3c(=O)c4c([nH]c23)CCCC4)cc1	-6.3%	nt	nt	2.8%	nt
COCCN1CCN(C(=O)C2CCC(=O)N(Cc3ccccc3OC)C2)CC1 (stereo not given)	-8.5%	2.2%	-18.0%	-7.3%	?
O=C(CCl)Nc1ccc2c(c1)OCO2	-19.2%	?	-0.8%	-20.0%	14.7µM*
O=C(OCC1OC(OC(=O)c2cc(O)c(O)c(OC(=O)c3cc(O)c(O)c(O)c3)c2)[C@@H](OC(=O)c2cc(O)c(O)c(OC(=O)c3cc(O)c(O)c(O)c3)c2)C(OC(=O)c2cc(O)c(O)c(OC(=O)c3cc(O)c(O)c(O)c3)c2)C1OC(=O)c1cc(O)c(O)c(OC(=O)c2cc(O)c(O)c(O)c2)c1)c1cc(O)c(O)c(OC(=O)c2cc(O)c(O)c(O)c2)c1 (stereo not given in full)	nt	3.38µM*	nt	nt	3.01µM*
CCOc1ccc(-c2cc(C(=O)NCCCOC)c3c(-c4ccc(CC)cc4)[nH]nc3n2)cc1	-3.5%	nt	nt	-11.8%	nt
CCN(CC)c1ccc(/C=N/NC(=O)Cc2cccs2)c(O)c1	?	?	45.8%[11.6 µM]	6.31µM*	?
CC(C)Cn1c(N)c(C(=O)COC(=O)c2cc(-c3ccco3)nc3ccccc23)c(=O)n(C)c1=O	-14.9%	9.28µM*	-3.8%	-18.4%	-5.7%[5.75 µM]
COc1ccc(C(CC(=O)N2CCCC(C)C2)c2c(OC)cc(OC)c3c(-c4ccccc4)cc(=O)oc23)cc1 (stereo not given)	?	9.28µM*	-25.2%	-6.2%	11.7µM*
Cc1ccccc1NC(=O)CN1C(=S)NC(C)(C)CC1C (stereo not given)	-9.8%	9.6%	-25.2%	i	?

Screening results (PubChem)
